# Measured potencies and affinities stand elsewhere.
# Molecular target: Metabotropic glutamate receptor 2 (Rattus norvegicus) (UniProt P31421)
# Experiment: mGluR2 modulation, off-target check – cell-based, rat, selectivity assay for mGluR4 modulator project (AID 2188)
# Conditions: mGluR2 cells, thallium flux, glutamate CRC + 10 uM compound; glutamate EC50 fold-shift by compound; at 10 µM; stronger effect = higher value
# Metabotropic glutamate receptor 2 (Rattus norvegicus), sequence (P31421 whole entry, looked up): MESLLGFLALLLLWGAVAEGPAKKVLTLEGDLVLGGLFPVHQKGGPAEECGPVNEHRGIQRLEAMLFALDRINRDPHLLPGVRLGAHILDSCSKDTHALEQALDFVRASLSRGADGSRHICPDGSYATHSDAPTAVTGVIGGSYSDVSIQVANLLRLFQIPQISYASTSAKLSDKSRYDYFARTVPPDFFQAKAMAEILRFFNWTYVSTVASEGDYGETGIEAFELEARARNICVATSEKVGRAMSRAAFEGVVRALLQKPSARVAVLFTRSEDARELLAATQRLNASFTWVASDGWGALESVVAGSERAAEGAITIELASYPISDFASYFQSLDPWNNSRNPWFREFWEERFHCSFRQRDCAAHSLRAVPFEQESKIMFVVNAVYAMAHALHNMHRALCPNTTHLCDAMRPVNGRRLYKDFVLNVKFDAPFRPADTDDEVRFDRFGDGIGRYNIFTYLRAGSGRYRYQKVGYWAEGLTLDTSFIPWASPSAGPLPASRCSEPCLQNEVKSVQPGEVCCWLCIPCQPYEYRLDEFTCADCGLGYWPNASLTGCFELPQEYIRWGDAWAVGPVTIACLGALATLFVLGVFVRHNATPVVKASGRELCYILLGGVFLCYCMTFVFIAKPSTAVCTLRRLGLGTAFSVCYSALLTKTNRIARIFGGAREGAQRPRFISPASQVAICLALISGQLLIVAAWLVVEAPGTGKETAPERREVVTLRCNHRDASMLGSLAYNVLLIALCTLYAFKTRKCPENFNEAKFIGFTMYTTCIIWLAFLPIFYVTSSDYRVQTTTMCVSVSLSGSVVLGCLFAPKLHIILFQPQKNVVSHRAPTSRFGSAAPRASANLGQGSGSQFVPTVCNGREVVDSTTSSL
row,Compound,fold shift
1,O=C(Nc1cccc(Cl)c1)c1ccccn1,1.87
2,O=C(Nc1ccc(N2C(=O)C3[C@H]4C=C[C@H](C4)[C@H]3C2=O)c(Cl)c1)c1ccccn1 (some centres not stated),1.05

# Reference: PubChem BioAssay AID2188 (Vanderbilt High Throughput Screening Facility, 2009)
